Data from PubChem BioAssay AID1159580 (chemical genetic matrix, 2015).
“And” between values parts separate entries of the source, which are not always exact repeats. Equal values may be shown once. Screen size: about 5,500 compounds; about 2,000 (36%) were called active. About 18% were inconclusive and are not listed. Cut-off read from the data, not from the text of the source: active = normalized growth mostly below about 0.91 (no sharp cut-off); inconclusive = no clear call, values can overlap the other calls; inactive = mostly above about 0.92. Some of the results follow.

Assay: chemical genetic growth profiling, strain panel (AID 1159580);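 note: tested at 20 µM; growth read once vehicle control cultures reached saturation at 30 °C; 1 = growth at the plate median or of vehicle wells; lower values mean less growth of the strain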
Conditions: S. cerevisiae deletion strains, growth OD

Measured: normalized growth

CN1CCc2cccc3c2C1Cc1ccc(O)c(O)c1-3 (stereo not drawn)
inactive: locus YAL013W, strain DEP1, active compounds read low 1.01 | locus YAL040C, strain CLN3, active compounds read low 0.989 | locus YBR009C, strain hhf1, active compounds read low 0.929 | locus YBR021W, strain FUR4, active compounds read low 1.01 | locus YBR171W, strain sec66, active compounds read low 0.949 | locus YBR229C, strain ROT2, active compounds read low 1.01 | locus YCL016C, strain dcc1, active compounds read low 0.925 | locus YCL029C, strain bik1, active compounds read low 0.995 | locus YCL069W, strain vba3, active compounds read low 0.978 | locus YCR088W, strain abp1, active compounds read low 0.986 | locus YDL005C, strain med2, active compounds read low 1.02 | locus YDL035C, strain GPR1, active compounds read low 1.04 | locus YDL040C, strain nat1, active compounds read low 0.977 | locus YDL074C, strain BRE1, active compounds read low 1.01 | locus YDL101C, strain DUN1, active compounds read low 1.01 | locus YDL134C, strain PPH21, active compounds read low 1.03 | locus YDL185W, strain tfp1, active compounds read low 1 | locus YDL192W, strain arf1, active compounds read low 0.997 | locus YDR001C, strain nth1, active compounds read low 1.01 | locus YDR101C, strain arx1, active compounds read low 0.973 | locus YDR137W, strain rgp1, active compounds read low 0.996 | locus YDR159W, strain sac3, active compounds read low 0.987 | locus YDR162C, strain NBP2, active compounds read low 1.03 | locus YDR195W, strain ref2 1.02 | locus YDR318W, strain mcm21, active compounds read low 0.992 | locus YDR335W, strain msn5, active compounds read low 0.923 | locus YDR388W, active compounds read low 0.993 | locus YDR502C, strain sam2, active compounds read low 0.999 | locus YEL003W, strain gim4, active compounds read low 0.942 | locus YEL037C, strain rad23, active compounds read low 0.962 | locus YEL061C, strain CIN8 (second series), active compounds read low 0.971 | locus YEL061C, strain CIN8, active compounds read low 1.01 | locus YER002W, strain NOP16, active compounds read low 0.982 | locus YER016W, strain bim1, active compounds read low 0.979 | locus YER110C, active compounds read low 0.985 | locus YER111C, strain swi4, active compounds read low 0.996 | locus YER155C, strain BEM2, active compounds read low 1 | locus YER167W, strain BCK2, active compounds read low 1.03 | locus YGL078C, strain dbp3, active compounds read low 0.983 | locus YGL086W, strain mad1, active compounds read low 1 | locus YGL167C, strain pmr1, active compounds read low 0.985 | locus YGL227W, strain vid30, active compounds read low 1.02 | locus YGL240W, strain doc1, active compounds read low 0.929 | locus YGL248W, strain PDE1, active compounds read low 1.01 | locus YGL253W, strain hxk2, active compounds read low 0.969 | locus YGR135W, strain pre9, active compounds read low 1 | locus YGR229C, strain SMI1, active compounds read low 1.02 | locus YGR252W, strain gcn5, active compounds read low 1.01 | locus YHR030C, strain SLT2, active compounds read low 1.01 and 1.02 | locus YHR079C, strain IRE1 (second series), active compounds read low 0.994 | locus YHR079C, strain IRE1, active compounds read low 1.05 | locus YHR094C, strain hxt1, active compounds read low 0.99 | locus YHR129C, strain ARP1, active compounds read low 1.01 | locus YHR200W, strain rpn10, active compounds read low 0.997 | locus YIL066C, strain RNR3, active compounds read low 1.03 | locus YIL073C, strain SPO22, active compounds read low 1.03 | locus YIL125W, strain kgd1, active compounds read low 0.989 | locus YIR030C, strain dcg1, active compounds read low 1 | locus YJL092W, strain hpr5, active compounds read low 0.979 | locus YJL095W, strain BCK1, active compounds read low 0.998 and 1.04 | locus YJL115W, strain asf1, active compounds read low 0.999 | locus YJL129C, strain trk1, active compounds read low 1.07 | locus YJL134W, strain LCB3, active compounds read low 1 | locus YJL154C, strain vps35, active compounds read low 1.01 | locus YJL168C, strain set2, active compounds read low 0.989 | locus YJL187C, strain SWE1 (second series), active compounds read low 1.01 | locus YJR043C, strain POL32, active compounds read low 1.03 | locus YJR066W, strain TOR1, active compounds read low 0.989
active: locus YAL021C, strain ccr4, active compounds read low 0.83 | locus YAL026C, strain drs2, active compounds read low 0.862 | locus YAL030W, strain snc1, active compounds read low 0.866 | locus YBL061C, strain skt5, active compounds read low 0.865 | locus YBR023C, strain chs3, active compounds read low 0.85 | locus YBR231C, strain swc5, active compounds read low 0.785 | locus YBR279W, strain paf1, active compounds read low 0.924 | locus YCL011C, strain gbp2, active compounds read low 0.883 | locus YCL061C, strain MRC1 (second series), active compounds read low 0.611 | locus YDR069C, strain doa4, active compounds read low 0.573 | locus YDR297W, strain sur2, active compounds read low 0.88 | locus YDR334W, strain swr1, active compounds read low 0.873 | locus YDR363W, strain ESC2, active compounds read low 0.823 | locus YDR392W, strain spt3, active compounds read low 0.534 | locus YER015W, strain faa2, active compounds read low 0.784 | locus YER155C, strain BEM2 (second series), active compounds read low 0.861 | locus YFR010W, strain ubp6, active compounds read low 0.882 | locus YGL173C, strain kem1, active compounds read low 0.725 | locus YHR013C, strain ard1, active compounds read low 0.818 | locus YHR027C, strain rpn1, active compounds read low 0.826 | locus YHR142W, strain chs7, active compounds read low 0.867 | locus YJL095W, strain BCK1 (second series), active compounds read low 0.906 | locus YJL164C, strain tpk1, active compounds read low 0.874 | locus YJL166W, strain qcr8, active compounds read low 0.742 | locus YJL187C, strain SWE1, active compounds read low 0.887
